Compound activity (PubChem)
NPC1 promoter act = activators of NPC1 promoter. Huh7 NPC1 promoter luciferase reporter, 24 h. Potency, µM (series often up to 9.22 µM), for the others: top-dose activation, actives largely listed as activators. 320,000 tested, 2.4% active; note: % of control where 0% means no effect; nearly all actives have a fitted effect of over 60% in size
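Stably transfected Huh7 (NPC1 promoter→luciferase), 1500 cells/well in Opti-MEM + 10% FBS, 2 h settle, then compound 24 h at 37 °C. Luminescence after 10 min with Amplite reagent.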
Luc counter = Kinase-Glo luciferase inhibition (counter-screen). Q27757. Kinase-Glo luciferase, ATP luminescence, 8 min. Potency, µM (doses to about 38.3 µM), without a hit: at the highest dose activity change, negative = inhibition, actives largely listed as inhibitors. 200,000 tested, 0.28% active. AID 1379; note: % is set by controls: 0 for no effect and ±100 for the full control effect; nearly all actives have a fitted effect of over 60% in size
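Recombinant Kinase-Glo luciferase, 10 uM ATP (linear range), luciferin; imidazole pH 7.2 / KCl / MgCl2 / Tween / BSA buffer; 8 min RT; luminescence.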
ELG1 genotox = inducers of genotoxicity in HEK293T ELG1-luciferase cells; AID 504466; 330,000 tested, 1.3% active; HEK293T ELG1-luciferase reporter, luminescence, 16 h; Potency, µM (series often up to 46 µM), for inactives: at the highest dose activity change, positive = activation, most hits filed as activators; note: % of control where 0% means no effect; nearly all actives have a fitted effect of over 60% in size
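Genotoxic stress is detected as increased luminescence from luciferase-tagged ELG1 in HEK293T cells, measured with ONE-Glo after a 16 hr treatment at 37 °C.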
FLuc modulator = inhibits or activates purified firefly luciferase, miR-21 counter-screen. P08659. purified FLuc, Km substrates, luminescence inhibition. Potency, µM (titrated, usually from 57.5 µM), inactives show at the top dose activity change, negative = inhibition, usual class: inhibitors. 360,000 tested, 6.9% active;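 note: plate controls were vehicle for no effect and reference inhibitor for full effect; nearly all actives have a fitted effect of over 55% in size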
Target sequence (P08659 whole entry, looked up): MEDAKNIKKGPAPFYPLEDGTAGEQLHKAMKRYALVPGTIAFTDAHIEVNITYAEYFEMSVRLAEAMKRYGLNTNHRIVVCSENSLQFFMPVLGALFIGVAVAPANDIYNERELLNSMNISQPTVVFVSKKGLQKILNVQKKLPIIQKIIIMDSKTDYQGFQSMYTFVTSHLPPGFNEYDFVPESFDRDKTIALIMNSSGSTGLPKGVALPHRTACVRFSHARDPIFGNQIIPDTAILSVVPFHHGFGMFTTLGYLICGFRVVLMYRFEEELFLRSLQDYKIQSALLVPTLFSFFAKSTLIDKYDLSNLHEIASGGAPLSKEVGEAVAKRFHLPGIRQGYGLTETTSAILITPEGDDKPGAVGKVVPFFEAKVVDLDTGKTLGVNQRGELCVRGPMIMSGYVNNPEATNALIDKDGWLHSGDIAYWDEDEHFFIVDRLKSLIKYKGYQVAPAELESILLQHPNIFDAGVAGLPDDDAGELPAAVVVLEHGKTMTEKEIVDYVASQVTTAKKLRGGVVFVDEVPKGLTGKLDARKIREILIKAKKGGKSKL
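Purified P. pyralis luciferase, 10 nM final, with Km-level 10 uM D-luciferin and 10 uM ATP in 50 mM Tris acetate pH 7.5, 10 mM Mg acetate, 0.01% Tween-20, 0.05% BSA; 6-point qHTS titration about 60 µM downward; luminescence read.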
Rab9 promoter act = activators of Rab9 promoter | Huh7 Rab9 promoter-luciferase reporter, luminescence, 24 h | Potency, µM (highest dose often 9.22 µM), for inactives: at the top dose activation, negative = inhibition, hits mostly activators | 320,000 tested, 2.8% active | AID 485297; note: % of control where 0% means no effect; nearly all actives have a fitted effect of over 60% in size
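Huh7 reporter line, Rab9 promoter upstream of luciferase. Compound exposure 24 h at 37 °C in reduced-serum medium with 10% FBS. Read-out: luminescence.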
SMN2 splice enh = increases expression of the SMN2 splice variant; Potency, µM (series often up to 46.1 µM), without a hit: at the top dose activity change, positive = activation, actives largely listed as activators; HEK293 SMN2-luciferase splicing reporter, luminescence, 30-36 h; AID 1458; 210,000 tested, 2.8% active; note: % of control where 0% means no effect; nearly all actives have a fitted effect of over 55% in size
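HEK293 cells carry an SMN2 […]–luciferase reporter in which exon 7 inclusion puts luciferase in frame. Cells were plated 10-12 h before compound addition, then incubated 30-36 h at 37C. ONE-Glo luminescence was read; sodium butyrate at 4.5 mM final served as control.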
Starred values were filed as active, the others as inactive; ? = inconclusive; · = no result given; [ ] = dose if it differs, or a comment. Rows were chosen to be rich in hits. Some 7.5% of all compounds tested hit in one or more screens of this group. Calls come from the whole dose curve; as a rule, active = well fitted curve in the direction sought with a large enough effect; inconclusive = small, poorly fitted or top-dose-only effect, or another doubt; inactive = no such curve, though single readings can be large; an effect the other way counts as inactive or inconclusive. Potency is the fitted concentration of half-maximal effect.

SMILES	NPC1 promoter act	Luc counter	ELG1 genotox	FLuc modulator	Rab9 promoter act	SMN2 splice enh
Cc1ccnc(NC(=O)CNC(=O)c2ccc3c(c2)OCO3)c1	0%	·	19%	-6%	1%	·
COc1ccc(-c2ccc(SCC(=O)c3cccs3)nn2)cc1OC	-1%	1%	4%	19µM*	-9%	?
CC(C)[C@H](NC(N)=O)C(=O)Nc1ccc(F)c(Cl)c1	-1%	-2%	-3%	-2%	17%	-9%
O=C(Nc1ccc2c(c1)CCCN2C(=O)c1ccccc1)c1ccccc1Br	-4%	·	-9%	?	-1%	·
Cc1ccc(NC(=O)c2cc3c(=O)[nH]c4ccccc4c3n2C)cc1F	·	·	·	-1%	·	-2%
COc1ccc(C(=O)Nc2nc(CC(=O)NCCc3ccccc3)cs2)cc1	24%	·	-8%	4.8µM*	30%	·
CCCSc1ncnc2c1oc1ccccc12	3%	-3%	17%	15µM*	16%	-2%
Cc1ccc(S(=O)(=O)c2nc(S(=O)(=O)c3ccccc3)sc2NCCCOC(C)C)cc1	·	·	·	-5%	·	-2%
CCOC(=O)c1ccc(CC(=O)c2ccc(O)cc2O)o1	-5%	0%	-15%	5%	2%	-2%
Cc1c(N)c(=O)n(-c2ccccc2)n1C	-10%	-5%	-4%	-1%	-4%	4%
O=C(O)c1cc(-c2ccc(-c3c(-c4ccc5c(c4)OCO5)noc3-c3ccsc3)cc2)nc2ccccc12	?	·	3%	19µM*	21%	·
Cc1cccc(-n2cc(CN3CCN(Cc4nccn4C)CC3)c(-c3cccc(F)c3)n2)c1	3%	·	-1%	27µM*	8%	·
Cc1ccn2cc(-c3cccc([N+](=O)[O-])c3)nc2c1	0.56µM*	?	0.46µM*	0.67µM*	?	1.8µM*
O=C(Nc1cccc(C(F)(F)F)c1)C1CCCN(c2ncccn2)C1 (stereo not given)	-5%	-1%	-5%	1%	0%	-25%
O=C(CSc1nc2ccccc2s1)N/N=C/c1ccc(C(=O)O)cc1	-1%	2%	1%	27µM*	-2%	12%
O=C(NC(=S)Nc1cc(Cl)ccc1N1CCOCC1)c1ccc(-c2cccc(Cl)c2)o1	-7%	4%	3%	0%	-11%	1%
Cc1ccc(-c2cc(NC(=O)CSc3n[nH]c(N)n3)n(-c3ccccc3)n2)cc1	3%	1%	-3%	19µM*	7%	6%
CCCc1cc(C(=O)Nc2ccc(CC)cc2)no1	3.2µM*	·	?	4.8µM*	1.6µM*	·
CCN(CC)S(=O)(=O)c1cccc(C(=O)N/N=C/c2ccccn2)c1	-4%	-1%	0%	?	1%	3%
COc1ccc(Nc2cc(Nc3cccc(OC)c3)ncn2)cc1	?	·	?	2.7µM*	?	·
O=C(CCCCn1c(=O)c2ccccc2n(CC(=O)Nc2ccccc2)c1=O)NCc1ccccc1Cl	·	·	·	1%	·	-2%
COc1ccc(C(=O)NCCSc2ccccn2)cc1	0.71µM*	0%	1µM*	2.1µM*	0.4µM*	2.8µM*
CCc1ccc(S(=O)(=O)N2CCN(c3ccc(Cl)c(Cl)c3)CC2)cc1	·	·	·	-8%	·	4%
CCN1/C(=C/C=C/C=C/C=C/c2sc3ccccc3[n+]2CC)Sc2ccccc21	-37%	·	-10%	?	-40%	·
O=C1CCC(=O)N1c1cccc(-c2nc3ccccc3o2)c1	4%	-4%	3%	?	3%	-1%
SMILES	NPC1 promoter act	Luc counter	ELG1 genotox	FLuc modulator	Rab9 promoter act	SMN2 splice enh
Cc1nc2sc(C(N)=O)c(N)c2c(-c2ccc(Br)cc2)c1C(=O)Nc1ccc(Cl)cc1	·	·	·	-6%	·	3%
CCc1cccc(C)c1NC(=O)Nc1ccc2c(c1)OCO2	-3%	-2%	0%	3%	1%	21%
CC#CCCCC(=O)Nc1cccc(C(=O)O)c1	?	-1%	12%	24µM*	3.2µM*	?
CC(=O)c1ccccc1OCC(O)Cn1c(CO)nc2ccccc21 (stereo not given)	·	·	·	24µM*	·	6%
O=c1cc(-c2ccc(O)cc2)oc2ccc3ccccc3c12	0.89µM*	·	?	0.067µM*	?	·
CC(=O)Nc1ccc(S(=O)(=O)NC2CCS(=O)(=O)C2)cc1Cl (stereo not given)	-1%	·	0%	-1%	1%	·
Cc1nn(C)c(C)c1N=Cc1c(O)ccc2ccccc12	0%	-8%	-1%	13µM*	15%	10%
COc1ccc(-c2nc3sc(CCNC(=O)C(=O)Nc4ccc(C)c(F)c4)c(C)n3n2)cc1	·	·	·	-6%	·	·
Cc1ccc2c(Cl)c(C)c(N3CCCC3)nc2n1	-2%	0%	1%	17µM*	2%	-10%
CC1CCc2c(C(=O)Nc3ccccn3)csc2C1 (stereo not given)	3.5µM*	·	?	2.1µM*	3.2µM*	·
NC(=O)c1ccccc1NC(=O)Cn1nc(Cc2cccnc2)c2ccccc2c1=O	·	·	·	-11%	·	-18%
CCCN1C(=O)C(Cc2nc3ccccc3c(=O)n2CC)c2ccccc21 (stereo not given)	·	·	·	5%	·	3%
Cc1sc(NC(=O)/C=C/c2ccc(C(C)C)cc2)c(C#N)c1C	-4%	0%	5%	-5%	2%	-5%
Fc1ccccc1Nc1nc2ccccc2n2nnnc12	3%	0%	13µM*	?	?	?
C/C(=N\NC(=O)c1cccs1)c1ccc(C(=O)O)s1	4%	·	?	-14%	-1%	·
COc1cc(/C=C(/NC(=O)c2ccccc2Cl)C(=O)O)cc(OC)c1OC	7%	2%	0%	-2%	0%	-13%
COCCCNC(=O)CSc1nc2nc(C)c(Cc3ccccc3Cl)c(C)n2n1	·	·	·	-8%	·	-7%
CCOC(=O)C1CCCN(C(=O)c2cn(C)c3ccc(S(=O)(=O)N4CCCC4)cc3c2=O)C1 (stereo not given)	0%	2%	2%	-1%	-8%	11µM*
CC(C)(O)C#Cc1ccc(C(=O)NCCC(=O)O)s1	0%	0%	1%	8%	-6%	7%
NS(=O)(=O)c1ccc(CCNC(=O)c2ccc3ccccc3n2)cc1	12%	-2%	?	?	1%	12%
Cc1cccc(NC(=O)CCCc2ccccc2)c1	?	·	?	17µM*	?	·
Cc1noc(C)c1NC(=O)N(C)C[C@@H]1Oc2ccc(NC(=O)C3CCCCC3)cc2C(=O)N([C@@H](C)CO)C[C@H]1C	·	·	3%	·	·	·
COc1ccc(/C=C2\SC(N3CCCCC3)=NC2=O)cc1	?	·	10%	11µM*	?	·
O=C(Cc1cccc2ccccc12)Nc1ccccc1C(=O)O	13%	4%	?	27µM*	4%	?
Cc1[nH]n(-c2ccccc2)c(=O)c1/C=N/NC(=O)c1cccc(F)c1	-32%	·	?	9.5µM*	-39%	·
